Results filed as inconclusive are left out. Where a call stands in place of a potency, no number is given. Active and inactive are the calls of the source. Unless noted, the call rests on the fitted dose curve; in most records, active means well fitted activation curve with a large enough effect; inconclusive means small, poorly fitted or top-dose-only effect; inactive means flat fitted curve, though single readings scatter.
Tests used:
[1] = Confirmation and Secondary Assay for Modulators of Hemoglobin Beta Chain Splicing at IVS2 654 locus (AID 910); details: HeLa EGFP-654 splicing reporter, GFP fluorescence, 48 h; series mostly up to 46.1 µM;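 further: HeLa cells stably carrying EGFP split by mutant beta-globin IVS2-654 intron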
Outline: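 HeLa cells stably expressing EGFP interrupted by β-globin IVS2-654 intron, seeded overnight in Opti-MEM/2% FCS, then treated 2 days at 37 °C. Restored splicing read as total peak GFP intensity per well by laser scanning cytometry (488 nm excitation, 500–520 nm emission); 500 nM antisense PNA as control.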

[2] = Confirmation and Secondary Assay for Modulators of Hemoglobin Beta Chain Splicing at IVS2 705 locus (AID 930); details: HeLa EGFP-705 splicing reporter, GFP fluorescence, 48 h; series mostly up to 46.1 µM;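 further: HeLa cells stably expressing the EGFP-705 splicing reporter; GFP fluorescence per well restored by corrected splicing of the IVS2-705 intron in EGFP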
Outline: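 Stable HeLa line with EGFP disrupted by mutant beta-globin intron 2 (705). Overnight attachment, then 2 days of compound at 37C, 5% CO2. Signal: peak GFP intensity summed over objects 5-250 µm.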

[3] = qHTS profiling of the MIPE4 collection as inhibitors of Plasmodium falciparum (3D7) proliferation (AID 743344; call rule not given here); details: P. falciparum 3D7 in erythrocytes, SYBR Green DNA fluorescence, 72 h; at 9.64 µM (top of the series)
Outline: (§1)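 Erythrocytes infected with P. falciparum (0.3% parasitemia, 2.5% hematocrit) incubated with compounds 72 h at 37 C, 5% CO2. Lysis with saponin/Triton buffer containing SYBR Green I, overnight at room temperature in the dark; DNA fluorescence (485/535 nm) normalised to 0.29 uM artemisinin and DMSO.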

[4] = qHTS profiling of the MIPE4 collection as inhibitors of Plasmodium falciparum (DD2) proliferation (AID 743345; call rule not given here); details: P. falciparum Dd2 in erythrocytes, SYBR Green DNA, 72 h; at 9.64 µM (top of the series)
Outline: as §1

[5] = qHTS profiling of the MIPE4 collection as inhibitors of Plasmodium falciparum (DD2) proliferation (Rep 2) (AID 743346; call rule not given here); details: P. falciparum Dd2 in erythrocytes, SYBR Green DNA, 72 h; at 9.64 µM (top of the series)
Outline: as §1

[6] = qHTS profiling of the MIPE4 collection as inhibitors of Plasmodium falciparum (HB3) proliferation (AID 743347; call rule not given here); details: P. falciparum HB3 in erythrocytes, SYBR Green DNA, 72 h; at 9.64 µM (top of the series)
From the text: Plasmodium falciparum is a virulent malarial parasite that kills 1-2 million people worldwide each year. Transmitted by mosquitoes, the sporozoite form of the parasite enters the blood stream to infect hepatocytes, where they become merozoites that infect red blood cells (erythrocytes). Within erythrocytes, merozoites begin a […] cycle of growth and division, after which the parasite is released to infect new red blood cells. Gametocytes, which form within erythrocytes as well, circulate in the bloodstream and are ingested by the mosquito, thereby completing the life cycle. To profile malarial isolates for differential chemical responses and to identify inhibitors of malarial growth, an assay that measures P. falciparum growth and replication within erythrocytes was employed. This assay uses a DNA binding fluorescent dye (SYBR Green) to detect parasite DNA following cell lysis. Because mature erythrocytes lack DNA, only Plasmodium-derived DNA is detected.
The SYBR Green viability assay was adapted from a method described previously (Plouffe et al., 2008). For screening 3 ul culture medium was dispensed into 1536 well black clear bottom plates (Aurora Biotechnologies) using a Multidrop Combi (Thermo Fisher Scientific Inc.), 23 nL compounds in DMSO were added by a pin tool (Kalypsys), and 5 ul of erythrocytes infected with P. falciparum (0.3% parasitemia, 2.5% hematocrit final concentration) were added. The plates were incubated at 37 C in a humidified incubator in 5% CO2 for 72 h, and 2 ul lysis buffer (20 mM Tris HCl, 10 mM EDTA, 0.16% saponin, 1.6% triton X, 10X SYBR Green I supplied as 10,000X […] by Invitrogen) was added to each well. […] The following morning, fluorescence intensity at 485(14) nm excitation and 535(25) nm emission wavelengths was measured on an EnVision (Perkin Elmer) plate reader. Plate reads were normalized relative to the control inhibitor (0.29 uM artemisinin) and vehicle (DMSO) wells present on each plate and then corrected by an algorithm using vehicle-only control plates at the beginning and end of the compound plate stack.

[7] = qHTS Assay for Identification of Small Molecule Agonists for Hypoxia Response Element Signaling Pathway (AID 914; active means well fitted activation curve with a large enough effect in the signal ratio, with a control signal flat, not every such curve was filed as active; the % refers to the signal ratio); details: ME-180 (cervical carcinoma) HRE-bla reporter, beta-lactamase ratio, CoCl2, 17 h; activation: stronger effect = higher value
Outline: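 Reporter activity (beta-lactamase, CCF4 460nm/530nm ratio) in HRE-bla ME-180 cells is recorded after 17 h compound exposure with EC50 CoCl2 at 37 degrees Celsius. AC50 values come from titration data.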

Cc1noc(C)c1-c1nc(Nc2ccncc2)c2ccccc2n1
Potency [1]: inactive | Potency [2]: inactive

CC(C)(N=NC(C)(C)C(=N)N)C(=N)N
Potency [1]: inactive | Potency [2]: inactive

CC(=O)N[C@H](CS)C(=O)O
Potency [1]: inactive | Potency [2]: inactive

COc1cc2c(cc1OC)-c1cc3ccc(OC)c(OC)c3c[n+]1CC2
Potency [1]: inactive | Potency [2]: inactive

N#Cc1cccc(-c2cncnc2-n2ccnc2)c1
Potency [1]: inactive | Potency [2]: inactive

CO[C@H]1C=CO[C@]2(C)Oc3c(C)c(O)c4c(O)c(c5c(c4c3C2=O)NC2(CCN(CC(C)C)CC2)N=5)=NC(=O)C(C)=CC=C[C@@H](C)[C@@H](O)[C@@H](C)[C@@H](O)[C@@H](C)[C@@H](OC(C)=O)[C@@H]1C
parasite growth, % of DMSO control [3]: 68.3% | parasite growth remaining, % of DMSO control (lower = more inhibition) [4]: 68.3% | parasite growth, % of control (lower = inhibition) [5]: 36% | growth, % of control [6]: 93.1%

C[C@@H]1[C@H]2CC[C@@H]3[C@@H]4CC=C5C[C@@H](N(C)C)CC[C@]5(C)[C@@H]4CC[C@@]32CN1C
activation [7]: 23.8% (inactive)

COc1cc2cc3c4cc(OC)c(OC)cc4cc[n+]3c(C)c2cc1OC
Potency [1]: inactive

Reference: PubChem BioAssay (NCATS)
